According to PubChem BioAssay AID743150 (Broad Institute, 2013):
Measured potencies and affinities stand elsewhere. The source made the active and inactive calls. The rule behind the calls is not given here.

test: cytotoxicity in OVCAR4 cells, dose response, cytotoxicity control for PAX8 inhibitor project, cell-based, plate reader, dry powder, SA11 (AID 743150); details: series mostly up to 35 µM; activity change, negative = cytotoxicity: at the top concentration

Row | SMILES | activity change, negative = cytotoxicity
1 | N#C[C@@H]1[C@@H](c2ccc(-c3cccc(F)c3)cc2)[C@H](CO)N1C(=O)NC1CCCC1 | 7.32% (inactive)
2 | C[C@@H]1CN([C@@H](C)CO)S(=O)(=O)c2ccc(C#Cc3ccncc3)cc2O[C@H]1CN(C)C(=O)Nc1ccc2c(c1)OCO2 | -32.7% (inactive)
3 | CN(C)CCCN(C(=O)CCOc1ccccc1)c1nc2c(F)cccc2s1 | -23.9% [at 50 µM] (inactive)
4 | C[C@H]1CN([C@@H](C)CO)C(=O)Cc2cc(NC(=O)NC3CCCCC3)ccc2O[C@@H]1CN(C)Cc1ccc(-c2ccccc2)cc1 | 0.265% (inactive)
5 | O=C(CN1C(=O)c2ccccc2S1(=O)=O)c1ccccc1Cl | -13.4% [at 50 µM] (inactive)
6 | C[C@H](CO)N1C[C@H](C)[C@@H](CN(C)Cc2ccc(C(F)(F)F)cc2)OCCCC[C@H](C)Oc2ccc(NS(=O)(=O)c3ccc(F)cc3)cc2C1=O | 4.54% (inactive)
7 | CC(C)c1cc(C(=O)OCC(=O)N2CCN(C(=O)c3ccco3)CC2)c(O)c(C(C)C)c1 | 30.7% [at 50 µM] (inactive)
8 | N#C[C@H]1[C@@H](c2ccc(C#CC3CCCCC3)cc2)[C@@H](CO)N1S(=O)(=O)c1ccccc1 | -2.06% (inactive)
9 | Cc1ccc(S(=O)(=O)Nc2ccc3c(c2)nc(CCN2CCCC2)n3C)cc1 | -9.44% [at 50 µM] (inactive)
10 | C[C@H](CO)N1C[C@H](C)[C@@H](CN(C)S(=O)(=O)c2ccc(Cl)cc2)OCCCC[C@H](C)Oc2ccc(NS(=O)(=O)c3ccccc3)cc2C1=O | -9.96% (inactive)
11 | O=C1/C(=C/c2ccccc2)SC(=S)N1CC(=O)N1CCCCC1c1cccnc1 (stereo unspecified) | 26.6% [at 50 µM] (inactive)
12 | O=C(/C=C/c1ccccc1)Nc1cccc(C(=O)O)c1 | -28.6% [at 50 µM] (inactive)
13 | O=C(C[C@H]1CC[C@H]2[C@@H](COC[C@@H](O)CN2S(=O)(=O)c2cccc(Cl)c2)O1)Nc1ccc(-c2ccccc2)cc1 | -2.05% (inactive)
14 | CCCC#Cc1ccc([C@@H]2[C@H](C#N)N(S(=O)(=O)c3cccc(F)c3)[C@H]2CO)cc1 | -6.39% (inactive)
15 | N#C[C@@H]1[C@H](c2ccc(C#Cc3ccc(F)cc3)cc2)[C@@H](CO)N1C(=O)Nc1ccc(F)cc1 | 26.1% (inactive)
16 | N#C[C@@H]1[C@@H](c2ccc(C#Cc3ccccc3F)cc2)[C@H](CO)N1C(=O)C1CCCCC1 | 5.8% (inactive)

Row | SMILES | activity change, negative = cytotoxicity
17 | COC(=O)[C@@]1(CCS(=O)(=O)c2ccccc2)N=C(c2ccc(OCCCO)cc2)O[C@H]1c1ccccc1 | 30.5% [at 50 µM] (inactive)
18 | N#C[C@@H]1[C@@H](c2ccc(-c3ccccc3F)cc2)[C@@H](CO)N1C(=O)C1CCC1 | 3.27% (inactive)
19 | C[C@@H]1CN([C@@H](C)CO)S(=O)(=O)c2ccc(C#C[C@@H](C)O)cc2O[C@H]1CN(C)Cc1ccc(-c2ccccc2)cc1 | 16.7% (inactive)
20 | COc1ccccc1C#Cc1ccc([C@H]2[C@@H](CO)N(C(=O)C3CCCC3)[C@H]2C#N)cc1 | -21.2% (inactive)
21 | COc1cccc(C#Cc2ccc([C@H]3[C@@H](CO)N(C(=O)c4ccccn4)[C@H]3C#N)cc2)c1 | 0.618% (inactive)
22 | O=C(NCCc1ccccc1)c1ccc2c(c1)OCCCO2 | -11.5% [at 50 µM] (inactive)
23 | C[C@H](CO)N1C[C@H](C)[C@H](CN(C)C(=O)Nc2ccc(-c3cccs3)cc2)OCc2cnnn2CCCC1=O | 50.2% (inactive)
24 | CCSCCc1nnc(NC(=O)Nc2cccc(C(F)(F)F)c2)s1 | 5.07% [at 50 µM] (inactive)
25 | COc1cccc(C#Cc2ccc([C@@H]3[C@H](C#N)N(C(=O)c4ccccn4)[C@H]3CO)cc2)c1 | 11.8% (inactive)
26 | C[C@H](CO)N1C[C@H](C)[C@@H](CN(C)Cc2ccc(C(F)(F)F)cc2)Oc2ccc(NS(=O)(=O)c3ccccc3)cc2CC1=O | 4.05% (inactive)
27 | CCCC#Cc1ccc([C@@H]2[C@@H](C#N)N(C(=O)C3CCCCC3)[C@H]2CO)cc1 | 7.79% (inactive)
28 | N#C[C@@H]1[C@@H](c2ccc(C3=CCCCC3)cc2)[C@@H](CO)N1C(=O)NC1CCCCC1 | 6.62% (inactive)
29 | C[C@@H]1CN([C@H](C)CO)C(=O)CCCn2nncc2CO[C@H]1CN(C)Cc1ccc(Oc2ccccc2)cc1 | 13.8% (inactive)
30 | O=C(N1CCCCC1)[C@@]1(CCS(=O)(=O)c2ccccc2)N=C(c2ccc(OCCCO)cc2)O[C@H]1c1ccccc1 | 1.84% [at 50 µM] (inactive)
31 | COc1ccc(S(=O)(=O)N2CCCCN3[C@H](CO)[C@H](c4ccc(C#CC(C)C)cc4)[C@H]3C2)cc1 | 12.5% (inactive)
